Inconclusive results are not listed. Active and inactive are the calls of the source. How the source made its calls: active means hit-call score of the fitted dose curve at least 0.9, where 1 is the maximum; inconclusive means response in the unintended direction; inactive means score below 0.9.
biological target: human Protein Tyrosine Phosphatase Non-receptor Type 9 (PTPN9), PTPN9 (gene 5780) (UniProt P43378); assay: NVS_ENZ_hPTPN9: NovaScreen (NVS) Enzymatic Assay for human Protein Tyrosine Phosphatase Non-receptor Type 9 (PTPN9) (AID 2283209)
How it was run: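 Sf9-expressed enzyme in a cell-free assay, fluorescence read 1.33 h after dosing with mobility-shift separation of substrate and product. Tested at 25 uM in duplicate, then up to 50 uM; signal loss versus DMSO.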

Chain of human Protein Tyrosine Phosphatase Non-receptor Type 9 (PTPN9), PTPN9 (gene 5780) (P43378 whole entry, looked up): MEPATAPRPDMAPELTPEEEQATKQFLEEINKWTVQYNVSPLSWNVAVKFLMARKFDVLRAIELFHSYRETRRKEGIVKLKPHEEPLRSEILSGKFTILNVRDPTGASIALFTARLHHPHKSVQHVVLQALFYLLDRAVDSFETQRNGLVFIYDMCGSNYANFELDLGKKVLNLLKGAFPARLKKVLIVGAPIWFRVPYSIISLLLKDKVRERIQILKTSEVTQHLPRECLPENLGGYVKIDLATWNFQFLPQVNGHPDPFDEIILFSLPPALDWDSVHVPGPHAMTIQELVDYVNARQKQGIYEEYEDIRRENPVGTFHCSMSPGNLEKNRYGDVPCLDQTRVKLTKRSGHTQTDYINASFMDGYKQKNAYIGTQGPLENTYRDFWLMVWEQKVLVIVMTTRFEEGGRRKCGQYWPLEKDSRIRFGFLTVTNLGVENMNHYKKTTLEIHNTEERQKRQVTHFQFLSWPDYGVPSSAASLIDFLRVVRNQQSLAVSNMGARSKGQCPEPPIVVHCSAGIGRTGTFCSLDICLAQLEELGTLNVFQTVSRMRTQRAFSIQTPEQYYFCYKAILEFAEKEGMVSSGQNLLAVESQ

Q: Which AC50 does the source give for `CCC(C)(C)c1ccc(O)cc1` here?
A: The AC50 was 42.1 µM (active).

Q: With `CN(C)C(=O)Cl` as the compound, how does the AC50 read?
A: The AC50 was 41.7 µM (active).

Q: Which outcome does the source give for `OCC1CO1` (stereo not drawn) here?
A: The outcome was “inactive”.

biological target: human Protein Tyrosine Phosphatase Non-receptor Type 6 (PTPN6), PTPN6 (gene 5777) (UniProt P29350); assay: NVS_ENZ_hPTPN6: NovaScreen (NVS) Enzymatic Assay for human Protein Tyrosine Phosphatase Non-receptor Type 6 (PTPN6) (AID 2283210)
Description: NVS_ENZ_hPTPN6 is a biochemical, single-readout assay that uses extracted gene-proteins from SF9 in a cell-free assay. Measurements were taken 1.33 hours after chemical dosing in a 384-well plate.NVS_ENZ_hPTPN6 is one of one assay component(s) measured or calculated from the NVS_ENZ_hPTPN6 assay. It is designed to make measurements of enzyme activity, a form of enzyme reporter, as detected with fluorescence intensity signals by Fluorescence and electrophoretic mobility shift technology.Data from the assay component NVS_ENZ_hPTPN6 was analyzed into 1 assay endpoint. This assay endpoint, NVS_ENZ_hPTPN6, was analyzed in the positive analysis fitting direction relative to DMSO as the negative control and baseline of activity. Using a type of enzyme reporter, loss-of-signal activity can be used to understand changes in the enzymatic activity as they relate to the gene PTPN6. Furthermore, this assay endpoint can be referred to as a primary readout, because this assay has produced multiple assay endpoints where this one serves a enzymatic activity function. To generalize the intended target to other relatable targets, this assay endpoint is annotated to the phosphatase intended target family, where the subfamily is non-receptor tyrosine phosphatase.
(§1) Binding assays used specific radioligands (tritiated, iodinated) with non-radioactive competitive displacement ligands in agonist or antagonist protocols (as indicated) and various reference compounds and inhibitors to titrate specific binding to receptors and transporters. Most enzyme assays (CYPs, kinases, phosphatases, proteases, HDACs) used recombinant protein and specific substrates (fluorescence mostly, some colorimetric and radioactive) and inhibitors, followed by a biochemical separation of substrate and product. All assays for the biochemical HTS were initially run in duplicate at a single concentration (10 uM for CYP450 assays and 25 uM for all others). […] Each assay was run with positive and negative controls, and concurrent controls on every plate. The follow-up (secondary) screen tested active chemical-pairs in concentration series, as well as a few additional assays not tested in the primary screen, some selected negative inactives, and several cases re-run in the concentration series for confirmatory purposes.

Chain of human Protein Tyrosine Phosphatase Non-receptor Type 6 (PTPN6), PTPN6 (gene 5777) (P29350 whole entry, looked up): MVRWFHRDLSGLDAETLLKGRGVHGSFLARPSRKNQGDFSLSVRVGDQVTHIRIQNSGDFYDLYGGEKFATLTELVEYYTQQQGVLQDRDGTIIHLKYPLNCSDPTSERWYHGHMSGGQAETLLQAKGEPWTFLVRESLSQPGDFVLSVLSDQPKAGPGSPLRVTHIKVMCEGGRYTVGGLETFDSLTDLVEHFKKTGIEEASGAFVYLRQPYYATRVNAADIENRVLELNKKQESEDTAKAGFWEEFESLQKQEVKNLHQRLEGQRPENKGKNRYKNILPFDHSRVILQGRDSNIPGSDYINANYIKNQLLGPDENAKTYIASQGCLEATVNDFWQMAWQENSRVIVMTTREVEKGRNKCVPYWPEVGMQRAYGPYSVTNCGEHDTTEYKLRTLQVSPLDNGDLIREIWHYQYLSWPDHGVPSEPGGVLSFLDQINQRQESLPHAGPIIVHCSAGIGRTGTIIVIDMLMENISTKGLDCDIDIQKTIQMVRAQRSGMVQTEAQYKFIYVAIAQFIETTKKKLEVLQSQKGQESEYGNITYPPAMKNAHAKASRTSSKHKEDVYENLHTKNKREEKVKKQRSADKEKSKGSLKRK

Q: `CC(C)(C)OOC(C)(C)C` was tested. Which outcome did it give?
A: Its outcome is “inactive”.

Q: With `c1nc[nH]n1` as the compound, how does the outcome read?
A: The outcome was “inactive”.

Q: How did the outcome turn out when `CN(C)C(=O)Cl` was run?
A: The outcome was “inactive”.

Q: `[N-]=[N+]=[N-]` was tested. Which outcome did it give?
A: The outcome was “inactive”.

Q: With `ClC(Cl)c1ccccc1` as the compound, how does the outcome read?
A: The outcome was “inactive”.

Q: How did the outcome turn out when `O=C(O)C1C(C(=O)O)C2(Cl)C(Cl)=C(Cl)C1(Cl)C2(Cl)Cl` (stereo not drawn) was run?
A: Its outcome is “inactive”.

Q: How did the outcome turn out when `CCOS(=O)(=O)OCC` was run?
A: The outcome was “inactive”.

biological target: human Protein Tyrosine Phosphatase Receptor Type C (PTPRC), PTPRC (gene 5788) (UniProt P08575); assay: NVS_ENZ_hPTPRC: NovaScreen (NVS) Enzymatic Assay for human Protein Tyrosine Phosphatase Receptor Type C (PTPRC) (AID 2283212)
Description: NVS_ENZ_hPTPRC is a biochemical, single-readout assay that uses extracted gene-proteins from yeast cells in a cell-free assay. Measurements were taken 1 hour after chemical dosing in a 96-well plate.NVS_ENZ_hPTPRC is one of one assay component(s) measured or calculated from the NVS_ENZ_hPTPRC assay. It is designed to make measurements of enzyme activity, a form of enzyme reporter, as detected with absorbance signals by Colorimetric technology.Data from the assay component NVS_ENZ_hPTPRC was analyzed into 1 assay endpoint. This assay endpoint, NVS_ENZ_hPTPRC, was analyzed in the positive analysis fitting direction relative to DMSO as the negative control and baseline of activity. Using a type of enzyme reporter, loss-of-signal activity can be used to understand changes in the enzymatic activity as they relate to the gene PTPRC. Furthermore, this assay endpoint can be referred to as a primary readout, because this assay has produced multiple assay endpoints where this one serves a enzymatic activity function. To generalize the intended target to other relatable targets, this assay endpoint is annotated to the phosphatase intended target family, where the subfamily is receptor tyrosine phosphatase.
Binding assays used specific radioligands (tritiated, iodinated) with non-radioactive competitive displacement ligands in agonist or antagonist protocols (as indicated) and various reference compounds and inhibitors to titrate specific binding to receptors and transporters. Most enzyme assays (CYPs, kinases, phosphatases, proteases, HDACs) used recombinant protein and specific substrates (fluorescence mostly, some colorimetric and radioactive) and inhibitors, followed by a biochemical separation of substrate and product. All assays for the biochemical HTS were initially run in duplicate at a single concentration (10 uM for CYP450 assays and 25 uM for all others). Assay-chemical combinations meeting a pre-defined threshold (e.g., 30% inhibition and other criteria defined below) were then run in singleton concentration-response format with maximum concentration of 20 uM for CYPs and 50 uM for all others. Each assay was run with positive and negative controls, and concurrent controls on every plate. The follow-up (secondary) screen tested active chemical-pairs in concentration series, as well as a few additional assays not tested in the primary screen, some selected negative inactives, and several cases re-run in the concentration series for confirmatory purposes.

Chain of human Protein Tyrosine Phosphatase Receptor Type C (PTPRC), PTPRC (gene 5788) (P08575 whole entry, looked up): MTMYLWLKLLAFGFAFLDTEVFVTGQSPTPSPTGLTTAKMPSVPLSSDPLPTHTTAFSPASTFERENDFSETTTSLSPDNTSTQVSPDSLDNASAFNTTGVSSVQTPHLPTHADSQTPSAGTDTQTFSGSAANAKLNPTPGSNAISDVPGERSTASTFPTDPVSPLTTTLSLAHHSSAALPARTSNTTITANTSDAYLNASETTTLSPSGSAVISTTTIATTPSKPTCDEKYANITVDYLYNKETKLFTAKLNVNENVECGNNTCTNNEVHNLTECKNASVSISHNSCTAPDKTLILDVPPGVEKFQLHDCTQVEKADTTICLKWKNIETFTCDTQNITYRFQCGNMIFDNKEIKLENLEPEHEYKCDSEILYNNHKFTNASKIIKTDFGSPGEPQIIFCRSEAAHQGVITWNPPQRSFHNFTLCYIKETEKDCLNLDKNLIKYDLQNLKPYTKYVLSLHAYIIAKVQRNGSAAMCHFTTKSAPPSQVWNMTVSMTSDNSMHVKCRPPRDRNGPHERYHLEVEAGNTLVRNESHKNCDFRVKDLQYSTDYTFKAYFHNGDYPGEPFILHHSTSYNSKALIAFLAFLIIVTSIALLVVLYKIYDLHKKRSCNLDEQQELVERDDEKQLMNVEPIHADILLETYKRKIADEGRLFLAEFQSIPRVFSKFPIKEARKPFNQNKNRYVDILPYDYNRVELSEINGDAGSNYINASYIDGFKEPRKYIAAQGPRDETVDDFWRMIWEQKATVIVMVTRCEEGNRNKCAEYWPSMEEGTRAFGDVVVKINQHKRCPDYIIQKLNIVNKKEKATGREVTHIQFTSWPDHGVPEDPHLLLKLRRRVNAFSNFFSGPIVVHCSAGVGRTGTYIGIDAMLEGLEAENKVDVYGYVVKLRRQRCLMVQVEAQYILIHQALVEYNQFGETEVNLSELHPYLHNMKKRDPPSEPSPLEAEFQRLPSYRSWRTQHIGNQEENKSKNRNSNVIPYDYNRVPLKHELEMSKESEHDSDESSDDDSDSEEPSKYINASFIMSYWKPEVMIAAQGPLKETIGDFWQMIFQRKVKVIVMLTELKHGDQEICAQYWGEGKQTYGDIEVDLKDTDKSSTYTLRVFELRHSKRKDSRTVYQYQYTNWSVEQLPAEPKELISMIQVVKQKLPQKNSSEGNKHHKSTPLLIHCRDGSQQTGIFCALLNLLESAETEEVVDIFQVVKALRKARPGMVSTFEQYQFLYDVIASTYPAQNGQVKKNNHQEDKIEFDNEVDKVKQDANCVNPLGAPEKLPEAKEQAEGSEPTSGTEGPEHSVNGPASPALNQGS

Q: How did the outcome turn out when `O=P1(N(CCCl)CCCl)NCCCO1` (stereo not drawn) was run?
A: Its outcome is “inactive”.

Q: For `Cc1ccc(O)cc1C`, which outcome is on record?
A: Its outcome is “inactive”.

Q: Which AC50 does the source give for `Nc1ccc2ccccc2c1` here?
A: The AC50 was 12.3 µM (active).

Q: Which AC50 does the source give for `Cc1ccc(N)cc1N` here?
A: The AC50 was 32.2 µM (active).

Q: Which AC50 does the source give for `CCCCN(CCCC)SN(C)C(=O)Oc1cccc2c1OC(C)(C)C2` here?
A: Its AC50 is 7.97 µM (active).

biological target: human Rho Associated Coiled-coil Containing Protein Kinase 1 (ROCK1), ROCK1 (gene 6093) (UniProt Q13464); assay: NVS_ENZ_hROCK1: NovaScreen (NVS) Enzymatic Assay for human Rho Associated Coiled-coil Containing Protein Kinase 1 (ROCK1) (AID 2283214)
Description: NVS_ENZ_hROCK1 is a biochemical, single-readout assay that uses extracted gene-proteins in a cell-free assay. Measurements were taken 1 hour after chemical dosing in a 384-well plate.NVS_ENZ_hROCK1 is one of one assay component(s) measured or calculated from the NVS_ENZ_hROCK1 assay. It is designed to make measurements of enzyme activity, a form of enzyme reporter, as detected with fluorescence intensity signals by Fluorescence and electrophoretic mobility shift technology.Data from the assay component NVS_ENZ_hROCK1 was analyzed into 1 assay endpoint. This assay endpoint, NVS_ENZ_hROCK1, was analyzed in the positive analysis fitting direction relative to DMSO as the negative control and baseline of activity. Using a type of enzyme reporter, loss-of-signal activity can be used to understand changes in the enzymatic activity as they relate to the gene ROCK1. Furthermore, this assay endpoint can be referred to as a primary readout, because this assay has produced multiple assay endpoints where this one serves a enzymatic activity function. To generalize the intended target to other relatable targets, this assay endpoint is annotated to the kinase intended target family, where the subfamily is serine/threonine kinase.
as §1, with “The follow-up (secondary) screen tested active chemical-pairs in concentration series, as well as a few additional assays not tested in the primary screen, some selected negative inactives, and several cases re-run in the concentration series for confirmatory purposes.” left out

Chain of human Rho Associated Coiled-coil Containing Protein Kinase 1 (ROCK1), ROCK1 (gene 6093) (Q13464 whole entry, looked up): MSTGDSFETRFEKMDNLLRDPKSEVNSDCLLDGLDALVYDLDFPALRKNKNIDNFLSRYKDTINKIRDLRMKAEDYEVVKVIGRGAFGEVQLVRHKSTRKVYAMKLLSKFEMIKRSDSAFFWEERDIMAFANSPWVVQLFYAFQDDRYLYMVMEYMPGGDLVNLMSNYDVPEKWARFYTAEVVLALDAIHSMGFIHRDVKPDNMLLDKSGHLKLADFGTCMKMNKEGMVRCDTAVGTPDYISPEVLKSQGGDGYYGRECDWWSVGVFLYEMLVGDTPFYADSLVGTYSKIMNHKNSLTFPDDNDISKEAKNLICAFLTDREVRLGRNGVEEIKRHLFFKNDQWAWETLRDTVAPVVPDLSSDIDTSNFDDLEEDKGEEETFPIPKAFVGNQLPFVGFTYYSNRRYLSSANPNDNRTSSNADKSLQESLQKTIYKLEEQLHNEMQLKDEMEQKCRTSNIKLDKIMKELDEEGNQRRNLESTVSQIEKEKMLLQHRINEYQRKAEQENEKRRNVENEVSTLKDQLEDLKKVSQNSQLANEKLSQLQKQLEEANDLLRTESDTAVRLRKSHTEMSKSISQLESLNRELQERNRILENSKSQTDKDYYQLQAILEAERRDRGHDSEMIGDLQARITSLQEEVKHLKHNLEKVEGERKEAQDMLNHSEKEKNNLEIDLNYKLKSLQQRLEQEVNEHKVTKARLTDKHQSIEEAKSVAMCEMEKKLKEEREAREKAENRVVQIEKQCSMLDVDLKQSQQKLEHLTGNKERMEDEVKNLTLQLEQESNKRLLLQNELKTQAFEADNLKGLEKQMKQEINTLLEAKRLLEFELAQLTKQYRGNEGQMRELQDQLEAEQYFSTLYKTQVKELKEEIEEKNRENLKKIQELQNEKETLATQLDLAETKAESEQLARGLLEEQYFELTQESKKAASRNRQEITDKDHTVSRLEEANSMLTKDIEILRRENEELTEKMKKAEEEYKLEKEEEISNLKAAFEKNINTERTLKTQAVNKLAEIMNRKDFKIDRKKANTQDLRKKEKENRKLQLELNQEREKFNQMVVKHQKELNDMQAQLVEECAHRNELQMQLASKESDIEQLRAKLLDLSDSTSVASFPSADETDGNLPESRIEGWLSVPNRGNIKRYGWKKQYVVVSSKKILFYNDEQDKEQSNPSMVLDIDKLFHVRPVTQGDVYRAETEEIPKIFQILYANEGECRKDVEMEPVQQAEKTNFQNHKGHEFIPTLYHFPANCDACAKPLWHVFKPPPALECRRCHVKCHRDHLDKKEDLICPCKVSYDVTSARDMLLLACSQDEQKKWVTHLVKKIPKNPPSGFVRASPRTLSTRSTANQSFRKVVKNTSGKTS

Q: Which outcome does the source give for `Cc1ccc([N+](=O)[O-])cc1C` here?
A: The outcome was “inactive”.

Q: `O=P(Oc1ccccc1)(Oc1ccccc1)Oc1ccccc1` was tested. Which outcome did it give?
A: Its outcome is “inactive”.

Q: `CCOc1ccc(C(C)(C)COCc2cccc(Oc3ccccc3)c2)cc1` was tested. Which outcome did it give?
A: Its outcome is “inactive”.

biological target: human Sirtuin 1 (SIRT1), SIRT1 (gene 23411) (UniProt Q96EB6); assay: NVS_ENZ_hSIRT1: NovaScreen (NVS) Enzymatic Assay for human Sirtuin 1 (SIRT1) (AID 2283219)
How it was run: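 Cell-free recombinant SIRT1 with a fluorescent substrate; substrate and product separated by electrophoretic mobility shift and read by fluorescence intensity, 1 h after dosing. Primary screen at 25 uM in duplicate; hits re-run in concentration-response up to 50 uM, relative to DMSO.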

Chain of human Sirtuin 1 (SIRT1), SIRT1 (gene 23411) (Q96EB6 whole entry, looked up): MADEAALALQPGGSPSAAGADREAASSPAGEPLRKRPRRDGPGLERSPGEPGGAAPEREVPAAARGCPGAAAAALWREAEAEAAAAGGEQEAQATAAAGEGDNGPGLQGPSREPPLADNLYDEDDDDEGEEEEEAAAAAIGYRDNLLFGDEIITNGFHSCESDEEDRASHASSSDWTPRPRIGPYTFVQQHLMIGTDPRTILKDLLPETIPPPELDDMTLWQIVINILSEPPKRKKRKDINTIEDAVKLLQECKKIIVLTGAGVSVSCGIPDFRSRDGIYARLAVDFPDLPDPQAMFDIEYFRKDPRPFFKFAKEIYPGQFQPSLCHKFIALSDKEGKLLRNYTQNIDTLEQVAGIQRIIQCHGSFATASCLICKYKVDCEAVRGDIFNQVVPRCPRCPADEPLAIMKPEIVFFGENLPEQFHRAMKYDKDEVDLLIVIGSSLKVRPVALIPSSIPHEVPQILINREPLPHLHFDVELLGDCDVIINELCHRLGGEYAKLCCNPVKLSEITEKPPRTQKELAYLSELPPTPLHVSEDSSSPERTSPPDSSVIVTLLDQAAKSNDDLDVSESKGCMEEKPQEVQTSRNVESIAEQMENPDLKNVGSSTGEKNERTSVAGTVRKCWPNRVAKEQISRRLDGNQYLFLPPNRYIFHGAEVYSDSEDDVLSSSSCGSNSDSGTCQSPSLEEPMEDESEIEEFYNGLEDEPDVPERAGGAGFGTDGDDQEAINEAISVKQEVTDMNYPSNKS

Q: How did the outcome turn out when `O=P1(N(CCCl)CCCl)NCCCO1` (stereo not drawn) was run?
A: Its outcome is “inactive”.

Q: For `Cc1ccc([N+](=O)[O-])cc1C`, which outcome is on record?
A: Its outcome is “inactive”.

Q: `CC(Cl)(Cl)C(=O)O` was tested. Which outcome did it give?
A: The outcome was “inactive”.

Q: For `CSC(C)(C)C=NO`, which outcome is on record?
A: The outcome was “inactive”.

Q: For `CCOc1ccc(C(C)(C)COCc2cccc(Oc3ccccc3)c2)cc1`, which outcome is on record?
A: Its outcome is “inactive”.

From PubChem BioAssay (EPA / NIEHS)
